Assay results from PubChem BioAssay.
The source made the active and inactive calls.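 How the source made its calls: active means viability loss from added drug above about 55%, and viability with drug at most 40%, in both replicates (limit read from the data, passing the limit was not always enough); inconclusive means both conditions met in only one replicate; inactive means neither replicate meets both conditions.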

experiment: reversal of MRP1-mediated doxorubicin resistance, pilot screen, H69AR cells, doxorubicin co-treatment (AID 601); conditions: H69AR cells + 2 uM doxorubicin, CellTiter-Glo, 72 h; at 10 µM; hits give high values

| SMILES | differential viability (reversal) |
| --- | --- |
| COC(=O)CC1SCCNC1=O (centres undefined) | 5.06% (inactive) |
| O=C(NCc1ccc(F)cc1)C1CCN(C(=O)NCc2ccccc2)CC1 | 6.81% (inactive) |
| Cc1ccc(-n2nnnc2SCC(=O)N2CCN(C(=O)c3ccco3)CC2)c(C)c1 | 0.745% (inactive) |
| CCOC(=O)c1cc2c(=O)n3cccc(C)c3nc2n(CCc2ccccc2)c1=N | -1.89% (inactive) |
| CC(=O)c1ccc(NS(=O)(=O)c2ccccc2)cc1 | 7.02% (inactive) |
| Cn1c(-n2c(-c3ccco3)nc3ccccc3c2=O)nc2ccccc21 | 5.28% (inactive) |
| O=C(CSc1ncnc2c1cnn2Cc1ccccc1)Nc1ccc2c(c1)OCCO2 | -5.15% (inactive) |
| Cc1cc(C)n(-c2nc3c(c(=O)n(Cc4ccc(Cl)c(Cl)c4)c(=O)n3C)n2C)n1 | 5.92% (inactive) |
| O=C(O)C1CCCN1C(=O)Nc1ccc(F)cc1 (centres undefined) | 10.5% (inactive) |
| COc1ccc(-n2nnc3c(=O)n(C/C=C/c4ccccc4)cnc32)cc1 | 8.94% (inactive) |
| CCc1ccc(CNCc2cccnc2)cc1 | 6.96% (inactive) |
| O=C(CSc1nnc(-c2ccc(Br)o2)n1Cc1ccccc1)c1ccccc1F | -11.2% (inactive) |
| Cc1sc2c(c1C)CN(C1CC(C)(C)NC(C)(C)C1)CN2C(=O)c1ccco1 | 0.235% (inactive) |
| N#Cc1c(NC(NC(=O)c2ccco2)C(=O)c2ccccc2)sc2c1CCCC2 (centres undefined) | -6.42% (inactive) |
| Cc1c(NC(=O)C(C)OC(=O)COc2cccc3c2OC(C)(C)C3)c(=O)n(-c2ccccc2)n1C (centres undefined) | -1.3% (inactive) |
| COc1cccc(-c2noc(C3CCCN(C(=O)Cc4ccccc4)C3)n2)c1 (centres undefined) | -2.34% (inactive) |
| O=C(c1ccccc1Br)N1CCN(c2ccccc2)CC1 | 12.9% (inactive) |
| CCOC(=O)C1CCN(c2c(NCCN3CCN(c4ccccc4)CC3)c(=O)c2=O)CC1 | -5.04% (inactive) |
| O=C(CSc1nc(-c2ccccc2)cs1)NCc1ccco1 | 1.79% (inactive) |
| COc1ccc(NS(=O)(=O)c2c(C)[nH]c(=O)[nH]c2=O)c(OC)c1 | 1.25% (inactive) |
| CC1CCN(C(=O)CN2C(=O)C(C)(C)Oc3ccc(C(=O)NC4CCCC4)cc32)CC1 | 4.5% (inactive) |
| Cc1cc(=O)n2nc(-c3ccccc3)sc2n1 | 4.42% (inactive) |
| CCOC(=O)C1CCN(c2c(N3CCCCCC3)c(=O)c2=O)CC1 | 0.92% (inactive) |
| C=CCn1c(SCC(=O)c2ccc(OC)cc2)nnc1C(C)NC(=O)c1cccs1 (centres undefined) | -5.4% (inactive) |
